Screening data deposited in PubChem BioAssay by National Center for Advancing Translational Sciences (NCATS).
Vaccinia Venus – qHTS for Stage-Specific Inhibitors of Vaccinia Orthopoxvirus: Venus Reporter Primary qHTS; hit rate 0.46% among 330,000; Potency, µM (series often up to 36.5 µM), for the others: top-dose activity change, negative = inhibition, usual class: inhibitors; Vaccinia virus Venus reporter expression, fluorescence; calls by dose curve; tested in A549 cells; also: nearly all actives have a fitted effect of over 30% in size
Pf growth 96h – Primary qHTS for delayed death inhibitors of the malarial parasite plastid, 96 hour incubation; P. falciparum luciferase reporter growth, 96 h; Potency, µM (highest dose often 28.7 µM), for inactives: top-dose activity change, negative = inhibition, hits mostly inhibitors; hit rate 6.9% among 320,000; AID 504834, 2011
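Compounds incubated with erythrocytes infected by luciferase-expressing P. falciparum (2% hematocrit, 0.05% parasitemia final) for 96 hours, 37 C in 5% CO2. Growth inhibition scored as decreased luciferase luminescence.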
Pf growth 48h – Primary qHTS for delayed death inhibitors of the malarial parasite plastid, 48 hour incubation; P. falciparum luciferase growth in erythrocytes, 48 h; hit rate 5.9% among 310,000; Potency, µM (titrated, usually from 28.7 µM), for inactives: top-dose activity change, negative = inhibition, usual class: inhibitors
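Luciferase-expressing parasites in RBCs, 2% Hct / 0.1% parasitemia final; RPMI 1640 + 0.5% Albumax; 37 C, 5% CO2, one generation; luminescence read-out, lower signal = inhibition.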
Vaccinia mCherry – qHTS for Stage-Specific Inhibitors of Vaccinia Orthopoxvirus: mCherry Reporter Primary qHTS; Vaccinia virus mCherry reporter infection, fluorescence; Potency, µM (series often up to 36.5 µM), without a hit: at the highest dose activity change, negative = inhibition, usual class: inhibitors; hit rate 0.63% among 310,000; AID 720579, 2013; calls by dose curve; tested in A549 cells; also: nearly all actives have a fitted effect of over 35% in size
AMA1 RON2 block – qHTS for Inhibitors of AMA1-RON; Towards Development of Antimalarial Drug Lead: Primary Screen | Plasmodium falciparum AMA1 (3D7) - RON2 peptide interaction | AlphaScreen AMA1-biotinylated RON2 peptide binding | Potency, µM (doses to about 58.2 µM), for the others: top-dose activity change, negative = inhibition, usual class: inhibitors | hit rate 0.2% among 360,000 | AID 720542, 2013;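 also: 0% = vehicle wells and -100% = peptide control; nearly all actives have a fitted effect of over 45% in size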
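AMA1 (3D7) with his tag at 25 nM final met compounds first, then biotinylated RON2 peptide at 25 nM; detection used donor plus acceptor beads, 10 µg/mL apiece, read by AlphaScreen after 30 min at room temperature.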
* = called active by the depositor; i = inactive; ? = inconclusive; · = no result given; [ ] = another dose, or the depositor's remark. A selection: hits, their analogues and other compounds. The true share with any hit is near 8.7%. Unless noted, calls follow the shape of the dose curve; as a rule, active = well fitted curve in the direction sought with a large enough effect; inconclusive = small, poorly fitted or top-dose-only effect, or another doubt; inactive = no such curve, though single readings can be large; an effect the other way counts as inactive or inconclusive. Unless noted, % is scaled to controls: 0 for no effect and ±100 for the full control effect; potency is read from the fitted curve at half-maximal effect.

SMILES	Vaccinia Venus	Pf growth 96h	Pf growth 48h	Vaccinia mCherry	AMA1 RON2 block
COc1ccc(C(=O)C[n+]2cccc3cccc(O)c32)cc1	-13.7%	·	·	i	·
COc1ccc(-n2c(SCC(=O)O)nc3sc4c(c3c2=O)CCCC4)cc1	-7.0%	-4.3%	-3.6%	-1.8%	6.2%
CSc1ccc(CN2CCN(Cc3ccccc3)C(CCO)C2)cc1 (stereo not given)	-19.5%	11.7µM*	-7.5%	-13.1%	-9.6%
Cc1nonc1NC(=O)c1ccc(Cl)c(S(=O)(=O)N2CCCCC2)c1	?	2.62µM*	-5.8%	-12.1%	5.8%
COCCCNC(=S)N/N=C/c1ccc(O)cc1O	-10.8%	-4.2%	29.9%	?	3.6%
COc1ccc([C@@H]2CC=C(C(=O)O)[C@H](c3ccc(Br)cc3)N2S(=O)(=O)c2ccc(C)cc2)cc1OC	-4.2%	·	·	?	-2.2%
O=C(CNC(=O)c1ccccc1O)N/N=C/c1cc(Br)ccc1OC(=O)/C=C/c1ccco1	-22.4%	8.28µM*	?	?	18.2%
CCn1cc(C(=O)N2CCN(c3ccccc3OC)CC2)c(=O)c2cc(S(=O)(=O)N3CCC(C)CC3)ccc21	-21.1%	·	·	?	·
COc1ccc(-n2nc(C(=O)NCC(=O)NCC3CCCO3)c3ccccc3c2=O)cc1Cl (stereo not given)	·	?	?	·	3.1%
COc1ccc(OC)c(NC(=O)[C@H](CSCc2ccccc2)N2Cc3ccccc3C2=O)c1	-7.5%	·	·	-15.2%	·
COCCNC(=O)C(c1ccccc1F)N(C(=O)C(=O)NC1CCCC1)C1CCCCC1 (stereo not given)	-17.0%	11.7µM*	-4.0%	i	0.0%
CCn1cc(CN2CCN(CCC(C)C)C(CCO)C2)c2ccccc21 (stereo not given)	·	-17.6%	?	·	-2.6%
O=C1/C(=C/c2cccc(Br)c2)SC(=S)N1CCC(=O)N(CCO)c1ccccc1	·	-19.5%	-18.6%	·	-19.5%
CCOc1ccccc1NC(=O)CN1C(=O)COc2ccc(S(=O)(=O)N3CCCCCC3)cc21	-5.0%	·	·	-8.7%	·
Nc1nonc1C(=O)N/N=C/c1cc(Br)ccc1O	?	13.0%	4.15µM*	?	-8.5%
Cc1cc(C)n(S(=O)(=O)c2ccccc2)n1	-1.1%	4.9%	-0.7%	i	7.5%
CN(C)CCCNC(=O)C[C@H]1C[C@H](C(=O)N2CCOCC2)[C@@]2(CCC3CCCC3)c3[nH]c4cc(-c5ccco5)ccc4c3CCN2C1=O	12.6µM*	·	·	?	3.0%
CCCOc1ccccc1N/C(=N/c1nc(C)cc(C)n1)NC(=O)COc1ccc(OC)cc1	-25.8%	4.65µM*	·	·	0.3%
CCCCN(CC)CCNC(=O)CN1C(=O)COc2ccc(S(=O)(=O)N3CCOCC3)cc21	-3.1%	·	·	2.7%	·
O=C(CSc1ccccc1)NCc1ccc2c(c1)CCN2C(=O)c1ccc(Cl)cc1	-10.5%	·	·	-1.7%	·
O=C1c2ccccc2NC(c2ccc(Cl)cc2Cl)N1Cc1ccccc1 (stereo not given)	?	?	·	·	0.9%
Cc1cc(/C=C2/NC(=O)N(c3ccccc3)C2=O)c(C)n1C(C)C	0.8%	-44.1%	-9.3%	-27.0%	-26.5%
CCOc1ccc(N2CC(NC(=O)CCc3ccccc3)CC2=O)cc1 (stereo not given)	-14.0%	·	·	-10.3%	·
CC(=O)Nc1cccc(C(=O)N/N=C/c2ccccc2F)c1	·	6.57µM*	225.1%	·	101.1%
CCCCCSc1nnc2c(n1)OC(CC)Nc1ccc(Br)cc1-2 (stereo not given)	3.8%	·	·	-0.4%	·
SMILES	Vaccinia Venus	Pf growth 96h	Pf growth 48h	Vaccinia mCherry	AMA1 RON2 block
COc1ccc(CCNC(=O)c2cc(-c3ccc(C)cc3O)n[nH]2)cc1OC	-28.7%	7.38µM*	·	·	11.4%
CCN(CC)S(=O)(=O)c1ccc2oc(C(=O)NC3CC3)c(C)c2c1	-15.0%	?	-27.7%	-9.3%	-8.9%
CC(=O)OC(C)(C)/C=C/C(=O)[C@](C)(O)[C@H]1[C@H](O)C[C@@]2(C)[C@@H]3CC=C4[C@H](C[C@H](O)C(=O)C4(C)C)[C@]3(C)C(=O)C[C@]12C	8.91µM*	3.29µM*	3.7µM*	?	9.9%
Cc1ccc(NC(=O)COC(=O)/C=C/c2cccs2)cc1	-8.9%	9.6%	17.3%	i	-7.6%
COc1ccc(CCNC(=O)c2cc3n(n2)CCCN(Cc2ccc(C)cc2)C3=O)cc1OC	-7.8%	·	·	-29.5%	·
COc1ccc(C2CCCN2C(=S)Nc2cccc(C)c2)cc1OC (stereo not given)	1.9%	?	11.7µM*	-9.7%	-5.7%
Brc1ccc(CNc2nc3ccccc3n2CCN2CCCCC2)cc1	·	13.1µM*	?	·	-7.2%
COc1ccc(C2CC(=O)N(CC(=O)Nc3ccc(C(C)=O)cc3)c3ccccc3S2)cc1OC (stereo not given)	-4.4%	·	·	-9.3%	·
CN1CCN(C2=Cc3cc(Cl)ccc3Sc3cc(F)ccc32)CC1	?	?	4.65µM*	?	?
CCN(CC)C(=O)[C@H]1C[C@H](CC(=O)NCCCN(C)C)C(=O)N2CCc3c([nH]c4cc(-c5ccco5)ccc34)[C@]12C	-15.4%	·	·	?	-24.1%
COc1ccc(NC(=O)CN(C)C(=O)c2cn(-c3ccccc3)nc2-c2ccc(OC)cc2)cc1	·	?	13.1µM*	·	22.4%
CCN(CC)C1CCN(C(=O)c2cnn(-c3nccc(-c4ccccc4OC)n3)c2-c2ccco2)C1 (stereo not given)	-13.7%	·	·	i	·
CCOC(=O)COc1ccccc1/C=C\[N+](=O)[O-]	?	107.3%	14.7µM*	?	-13.1%
CCCCC(Sc1nc2cc3c(cc2c(=O)n1CCCC(=O)NCc1ccc2c(c1)OCO2)OCO3)C(=O)OCC (stereo not given)	-2.6%	·	·	-2.2%	·
COc1cc(C(=O)NC2CC(C)(C)CC(C)(C)C2)ccc1OC1CCN(C(C)=O)CC1	·	9.28µM*	?	·	13.8%
COc1ccc(OC)c(C2CC(=O)N3CN(c4ccc(C)c(Cl)c4)CSC3=C2C#N)c1 (stereo not given)	16.4%	?	·	-20.2%	5.4%
Cc1cc(C)nc(NC(=O)c2ccc([N+](=O)[O-])o2)n1	-3.5%	247.1%	-6.4%	-20.8%	12.5%
CCOC(=O)C1CCN(C(=O)c2ccc(OCC)c(OCC)c2)CC1	-21.9%	14.7µM*	-22.0%	·	20.7%
CCOC(=O)Nc1ccc2c(CN3CCN(S(=O)(=O)c4ccccc4)CC3)cc(=O)oc2c1	·	6.57µM*	9.28µM*	·	4.0%
CCOc1ccc(CCNC(=O)c2c(C)oc3ncn(CC(C)C)c(=O)c23)cc1	2.3%	·	·	-10.3%	·
CN(C)S(=O)(=O)c1ccc(NC(=O)N2CCN(c3ccccc3Cl)CC2)cc1	·	?	13.1µM*	·	-9.0%
CC(C)Oc1ccc(Cc2cnc(N)nc2N)cc1	·	6.57µM*	·	·	17.8%
